Data taken from the supplement of paper PMC10849652.
Of roughly 7,900 targets only a part is listed; those with a hit were picked by preference. About 0.6% of all pairs of compound and target were hits.

Compound: CCn1cc(-c2ccnc3[nH]c(-c4cccc(CN(C)C)c4)cc23)c(-c2ccc(NC(=O)N(C)C)cc2)n1
Experiment: log2 fold change, soluble protein after heating vs DMSO (PISA); higher = thermal stabilisation; K562 cells, 10 uM, 30 min; active = over 0.2 and 3.5 SD of the protein, either way, in both replicates (recomputed)
Outline: (§1)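 For each measurement, 10 μM compound was applied for 30 min to K562 cells at 2×10^6 cells/mL. Aliquots were heated for 3 min across 48°C-58°C, pooled, and extracted in PBS with 0.5% NP-40 at 4°C; the supernatant after 21,000xg for 90 min was soluble protein. This was quantified by TMTpro 16plex LC-MS/MS with channel sums equalised, and thermal stability was reported relative to control samples from duplicates, on a log2 fold-change scale.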

Sequence of UniProt P51798 (P51798 whole entry, looked up): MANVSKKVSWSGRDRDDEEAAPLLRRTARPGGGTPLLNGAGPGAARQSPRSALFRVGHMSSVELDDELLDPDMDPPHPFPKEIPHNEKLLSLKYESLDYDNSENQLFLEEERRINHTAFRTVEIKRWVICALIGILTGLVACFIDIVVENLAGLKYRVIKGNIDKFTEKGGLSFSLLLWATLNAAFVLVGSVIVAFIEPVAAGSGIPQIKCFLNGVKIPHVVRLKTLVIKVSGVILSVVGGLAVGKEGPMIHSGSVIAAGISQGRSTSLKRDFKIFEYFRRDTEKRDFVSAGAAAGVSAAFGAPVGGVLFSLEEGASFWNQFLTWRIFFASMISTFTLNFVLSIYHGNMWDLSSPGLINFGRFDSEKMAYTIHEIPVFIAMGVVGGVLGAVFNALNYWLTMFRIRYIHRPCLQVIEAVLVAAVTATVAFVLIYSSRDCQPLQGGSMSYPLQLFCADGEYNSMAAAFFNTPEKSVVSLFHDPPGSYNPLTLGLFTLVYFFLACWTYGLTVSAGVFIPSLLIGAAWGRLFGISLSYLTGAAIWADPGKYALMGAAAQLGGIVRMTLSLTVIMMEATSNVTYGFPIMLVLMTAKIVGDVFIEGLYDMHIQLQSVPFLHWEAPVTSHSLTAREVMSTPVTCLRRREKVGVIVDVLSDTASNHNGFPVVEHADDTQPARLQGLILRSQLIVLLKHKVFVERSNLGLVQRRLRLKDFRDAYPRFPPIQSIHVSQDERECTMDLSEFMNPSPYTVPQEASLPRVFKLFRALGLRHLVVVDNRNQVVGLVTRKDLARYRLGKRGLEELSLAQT
Sequence of UniProt P50750 (P50750 whole entry, looked up): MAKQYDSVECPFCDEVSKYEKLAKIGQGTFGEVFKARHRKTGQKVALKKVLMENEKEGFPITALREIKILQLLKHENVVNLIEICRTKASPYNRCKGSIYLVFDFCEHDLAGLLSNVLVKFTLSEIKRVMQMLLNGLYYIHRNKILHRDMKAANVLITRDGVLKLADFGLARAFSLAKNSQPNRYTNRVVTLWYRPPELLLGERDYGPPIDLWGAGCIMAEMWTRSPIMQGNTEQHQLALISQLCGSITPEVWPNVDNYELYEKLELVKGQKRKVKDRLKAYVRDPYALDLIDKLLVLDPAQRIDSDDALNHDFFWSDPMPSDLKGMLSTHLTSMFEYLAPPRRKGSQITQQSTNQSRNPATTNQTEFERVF
Sequence of UniProt Q8IUI8 (Q8IUI8 whole entry, looked up): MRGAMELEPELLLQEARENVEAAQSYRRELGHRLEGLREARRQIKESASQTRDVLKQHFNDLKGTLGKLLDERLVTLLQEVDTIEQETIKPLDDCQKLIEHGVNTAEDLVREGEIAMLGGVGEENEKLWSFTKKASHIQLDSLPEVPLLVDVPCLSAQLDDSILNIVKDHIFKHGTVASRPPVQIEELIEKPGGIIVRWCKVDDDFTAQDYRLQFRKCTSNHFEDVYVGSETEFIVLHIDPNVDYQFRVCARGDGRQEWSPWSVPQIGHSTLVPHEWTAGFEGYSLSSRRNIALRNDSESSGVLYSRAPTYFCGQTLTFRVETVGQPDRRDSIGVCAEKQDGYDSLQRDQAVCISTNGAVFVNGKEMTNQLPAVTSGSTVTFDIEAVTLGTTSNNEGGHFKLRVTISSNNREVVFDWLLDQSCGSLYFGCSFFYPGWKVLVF
Sequence of UniProt P86791 (P86791 whole entry, looked up): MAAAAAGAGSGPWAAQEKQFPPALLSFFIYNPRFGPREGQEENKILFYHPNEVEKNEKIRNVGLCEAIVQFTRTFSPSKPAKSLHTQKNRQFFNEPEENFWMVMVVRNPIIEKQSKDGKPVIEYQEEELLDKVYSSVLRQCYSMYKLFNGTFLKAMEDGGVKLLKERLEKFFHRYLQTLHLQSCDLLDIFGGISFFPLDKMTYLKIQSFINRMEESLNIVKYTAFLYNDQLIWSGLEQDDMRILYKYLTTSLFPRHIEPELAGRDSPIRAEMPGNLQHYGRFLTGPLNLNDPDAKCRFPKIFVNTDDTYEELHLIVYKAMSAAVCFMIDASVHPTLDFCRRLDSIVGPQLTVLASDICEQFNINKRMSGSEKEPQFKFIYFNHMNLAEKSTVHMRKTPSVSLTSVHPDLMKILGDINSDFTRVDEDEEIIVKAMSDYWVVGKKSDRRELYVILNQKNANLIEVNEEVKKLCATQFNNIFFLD
Sequence of UniProt Q5T5Y3 (Q5T5Y3 whole entry, looked up): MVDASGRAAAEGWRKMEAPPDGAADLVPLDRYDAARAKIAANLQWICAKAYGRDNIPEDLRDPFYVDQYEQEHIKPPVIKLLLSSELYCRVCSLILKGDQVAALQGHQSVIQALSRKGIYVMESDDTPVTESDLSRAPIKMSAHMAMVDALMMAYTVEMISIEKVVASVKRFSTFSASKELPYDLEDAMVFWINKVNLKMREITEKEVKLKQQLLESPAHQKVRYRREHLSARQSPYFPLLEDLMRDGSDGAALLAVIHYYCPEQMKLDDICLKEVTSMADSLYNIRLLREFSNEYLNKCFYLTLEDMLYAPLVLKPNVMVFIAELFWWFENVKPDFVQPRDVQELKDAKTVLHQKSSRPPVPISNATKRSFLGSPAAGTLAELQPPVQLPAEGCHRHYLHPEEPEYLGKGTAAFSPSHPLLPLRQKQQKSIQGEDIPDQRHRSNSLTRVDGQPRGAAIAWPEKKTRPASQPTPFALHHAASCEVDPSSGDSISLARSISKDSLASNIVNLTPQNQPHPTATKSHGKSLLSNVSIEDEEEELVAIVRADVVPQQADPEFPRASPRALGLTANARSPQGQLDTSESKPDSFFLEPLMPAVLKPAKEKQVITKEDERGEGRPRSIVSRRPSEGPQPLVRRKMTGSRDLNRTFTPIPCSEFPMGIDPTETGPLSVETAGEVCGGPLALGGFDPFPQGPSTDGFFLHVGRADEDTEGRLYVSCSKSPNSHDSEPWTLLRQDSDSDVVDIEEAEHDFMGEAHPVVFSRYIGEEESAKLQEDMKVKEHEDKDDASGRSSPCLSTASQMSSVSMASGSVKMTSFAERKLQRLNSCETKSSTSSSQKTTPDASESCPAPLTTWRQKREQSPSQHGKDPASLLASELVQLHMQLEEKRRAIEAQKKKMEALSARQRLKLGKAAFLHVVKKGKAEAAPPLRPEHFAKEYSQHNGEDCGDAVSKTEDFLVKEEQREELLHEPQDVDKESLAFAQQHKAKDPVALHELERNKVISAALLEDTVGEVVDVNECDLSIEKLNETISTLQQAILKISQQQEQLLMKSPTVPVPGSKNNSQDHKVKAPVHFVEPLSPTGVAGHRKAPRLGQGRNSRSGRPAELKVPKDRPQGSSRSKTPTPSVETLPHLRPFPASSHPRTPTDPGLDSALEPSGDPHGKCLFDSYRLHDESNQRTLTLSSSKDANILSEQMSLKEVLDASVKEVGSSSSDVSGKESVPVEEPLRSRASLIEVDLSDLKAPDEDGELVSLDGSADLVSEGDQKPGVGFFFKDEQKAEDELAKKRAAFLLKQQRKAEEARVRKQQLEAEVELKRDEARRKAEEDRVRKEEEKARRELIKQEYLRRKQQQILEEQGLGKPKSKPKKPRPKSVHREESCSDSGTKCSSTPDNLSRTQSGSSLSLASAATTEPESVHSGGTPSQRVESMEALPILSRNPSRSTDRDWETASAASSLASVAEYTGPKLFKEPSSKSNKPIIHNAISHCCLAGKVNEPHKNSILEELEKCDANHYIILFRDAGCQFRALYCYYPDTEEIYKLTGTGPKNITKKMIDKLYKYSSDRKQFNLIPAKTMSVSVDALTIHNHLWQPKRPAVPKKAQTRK
Sequence of UniProt Q13901 (Q13901 whole entry, looked up): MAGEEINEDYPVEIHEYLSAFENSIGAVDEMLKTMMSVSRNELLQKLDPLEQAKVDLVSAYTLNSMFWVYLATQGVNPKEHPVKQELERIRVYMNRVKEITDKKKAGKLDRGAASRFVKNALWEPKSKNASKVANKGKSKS
Sequence of UniProt Q9NPF2 (Q9NPF2 whole entry, looked up): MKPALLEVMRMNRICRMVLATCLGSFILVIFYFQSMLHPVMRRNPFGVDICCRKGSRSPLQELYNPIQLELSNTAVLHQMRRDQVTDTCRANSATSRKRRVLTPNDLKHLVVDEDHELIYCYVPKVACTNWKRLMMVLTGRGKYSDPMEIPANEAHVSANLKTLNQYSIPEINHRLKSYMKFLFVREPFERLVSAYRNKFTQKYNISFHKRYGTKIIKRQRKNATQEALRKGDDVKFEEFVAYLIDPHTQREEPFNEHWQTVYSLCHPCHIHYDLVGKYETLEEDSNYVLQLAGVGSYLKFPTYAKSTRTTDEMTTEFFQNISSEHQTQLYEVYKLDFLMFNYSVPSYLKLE
Sequence of UniProt Q16740 (Q16740 whole entry, looked up): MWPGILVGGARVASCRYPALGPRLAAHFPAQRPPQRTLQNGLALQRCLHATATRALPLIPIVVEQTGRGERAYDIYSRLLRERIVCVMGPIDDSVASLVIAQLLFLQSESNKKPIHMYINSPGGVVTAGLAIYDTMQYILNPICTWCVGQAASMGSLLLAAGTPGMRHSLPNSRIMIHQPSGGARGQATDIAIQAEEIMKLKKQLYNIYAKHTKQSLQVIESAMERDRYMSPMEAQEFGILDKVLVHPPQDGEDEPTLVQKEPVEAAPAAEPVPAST
Sequence of UniProt Q8N668 (Q8N668 whole entry, looked up): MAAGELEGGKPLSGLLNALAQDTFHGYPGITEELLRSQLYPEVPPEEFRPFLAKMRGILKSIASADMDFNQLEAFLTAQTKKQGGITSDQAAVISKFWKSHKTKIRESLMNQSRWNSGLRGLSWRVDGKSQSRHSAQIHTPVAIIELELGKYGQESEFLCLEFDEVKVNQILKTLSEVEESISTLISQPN
Sequence of UniProt P51946 (P51946 whole entry, looked up): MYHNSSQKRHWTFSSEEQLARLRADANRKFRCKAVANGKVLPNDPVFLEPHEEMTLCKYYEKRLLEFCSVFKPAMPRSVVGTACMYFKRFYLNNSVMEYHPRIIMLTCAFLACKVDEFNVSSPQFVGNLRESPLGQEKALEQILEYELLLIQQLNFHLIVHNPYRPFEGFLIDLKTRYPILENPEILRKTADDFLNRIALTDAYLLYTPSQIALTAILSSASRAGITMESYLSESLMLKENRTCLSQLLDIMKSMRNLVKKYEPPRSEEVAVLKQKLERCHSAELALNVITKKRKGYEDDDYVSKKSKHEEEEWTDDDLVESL

log2 fold change, inactive:
CA1 (UniProt P00915) 0.042
CLSPN (UniProt Q9HAW4) 0.031
CCNH (UniProt P51946) 0.046
CLPP (UniProt Q16740) -0.015
CHD4 isoform 2 (UniProt Q14839) 0.098
CAMSAP1 isoform 3 (UniProt Q5T5Y3) -0.003
CHST11 (UniProt Q9NPF2) -0.017
CRLF3 (UniProt Q8IUI8) -0.041
CAD (UniProt P27708) -0.08

Compound: CN(C)CC(=O)Nc1ccc2[nH]c(=O)c3ccccc3c2c1
Experiment: as above
Outline: as §1

log2 fold change, inactive:
CLCN7 (UniProt P51798) -0.01
CCZ1 (UniProt P86791) -0.002
C1D (UniProt Q13901) -0.127
CNOT7 (UniProt Q9UIV1) -0.121
CDC42BPA isoform 6 (UniProt Q5VT25) 0.042
COMMD1 (UniProt Q8N668) 0.019
CETN3 (UniProt O15182) -0.043
C4orf33 (UniProt Q8N1A6) -0.007
CDK9 isoform 2 (UniProt P50750) -0.042
CDC25B isoform 4 (UniProt P30305) -0.021
CHEK1 (UniProt O14757) 0.003
CD53 (UniProt P19397) -0.007
CRTC2 (UniProt Q53ET0) -0.009
CDK4 (UniProt P11802) -0.085
